Assay results reported in PubChem BioAssay AID651926 (Vanderbilt Specialized Chemistry Center, 2012).
Activity calls are given as the source filed them. No rule for the calls is given here.

Target: Histone deacetylase 2 (Homo sapiens) (UniProt Q92769)
Experiment: recombinant HDAC2 deacetylase inhibitors – biochemical, HDAC isoform panel, selectivity assay for E-cadherin restoration project, profiling panel (AID 651926)

Sequence of Histone deacetylase 2 (Homo sapiens) (Q92769 whole entry, looked up, canonical isoform): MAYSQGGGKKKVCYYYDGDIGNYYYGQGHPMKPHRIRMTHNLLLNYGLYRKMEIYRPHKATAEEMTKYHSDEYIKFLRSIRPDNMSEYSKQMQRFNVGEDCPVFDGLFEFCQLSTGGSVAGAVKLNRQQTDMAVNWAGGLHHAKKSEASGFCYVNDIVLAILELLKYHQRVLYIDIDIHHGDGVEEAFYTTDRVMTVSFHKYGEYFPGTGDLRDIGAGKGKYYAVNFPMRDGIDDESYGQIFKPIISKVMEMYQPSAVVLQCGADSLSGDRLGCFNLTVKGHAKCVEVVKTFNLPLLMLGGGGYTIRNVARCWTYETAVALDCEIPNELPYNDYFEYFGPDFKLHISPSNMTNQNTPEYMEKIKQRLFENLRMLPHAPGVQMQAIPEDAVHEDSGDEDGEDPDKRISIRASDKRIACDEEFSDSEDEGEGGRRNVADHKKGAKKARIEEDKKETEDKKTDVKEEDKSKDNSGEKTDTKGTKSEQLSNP

## O=C(NCCCNC(=O)c1ccc[nH]c1=O)c1cc(-c2ccccc2)on1
  outcome: inactive
